± gives the standard deviation. The full ranking holds about 6,600 sequences; the median of “pre-steady-state target cleavage rate” is about 0.07, and the highest 2% start at about 0.72. The entries come from a sample that favours the highest values as a whole.

The subject of the assay is MIWI (PIWIL1) piRISC loaded with Kctd7 piRNA (30 nt). In words: pre-steady-state target cleavage rate (min^-1); MIWI and MILI are mouse PIWI proteins and EfPiwi is from a freshwater sponge; tags in brackets are library labels; higher = faster piRNA-guided slicing of the target. To be noted: guide: Kctd7 piRNA 5'p-UGUUAAUCUCUCAGAGAAGGUGACAGUGAU; auxiliary factor: 500 nM mouse GTSF1. The method, then: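 Cleave-'n-Seq: a library of target RNAs (target site embedded in constant flanks, ACAGCATTCCGCGTTAGTGATATCCG... 5' flank; DNA-blocked outside the site) at 0.1 nM was incubated with 1 nM active mouse MILI or MIWI piRISC (synthetic 5'-monophosphorylated piRNA guide) with or without 500 nM mouse GTSF1 at 33 °C for 1 min to 16 h. Uncleaved targets were sequenced and normalised to non-target controls, and the pooled three trials were fitted to a burst-and-steady-state model to give the pre-steady-state cleavage rate (min^-1; k3 is constrained to at most 1e-4). Sequence is the target site only; target names encode pairing extent (gX:gY) and contiguous / 1-mismatch / 2-mismatch / bulge geometry. Fits with R² ≤ 0 are excluded.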
Regarding UUCACUGUCACCUUCUCUCAGAGAUUUACA, the “pre-steady-state target cleavage rate” value stood at 0.0958 ± 0.015.
With UUACACUGUCACCUUCUCUGAGAGAUUAACA, the “pre-steady-state target cleavage rate” value stood at 0.769 ± 0.044.
With UACUCUGUCACCUUCUGUGAGAGAUUAACA, the “pre-steady-state target cleavage rate” value worked out at 0.533 ± 0.025.
Turning to UAGUCUGUCACUUUCUCUGAGAGAUUAACA, the “pre-steady-state target cleavage rate” value came out at 0.642 ± 0.023.
Next, UAGCCUGUCACCUUCUCUGAGAGAUUAACA: 0.752 ± 0.056; UACACUGUCUGCUUCUCUGAGAGAUUAACA: 0.708 ± 0.043.
Next, UUCACUGAUCACCUUCUCUGAGAGAUUAACA: 0.653 ± 0.052.
Consider UAGACUGUCAGCUUCUCUGAGAGUUUAACA, for which the “pre-steady-state target cleavage rate” value turned out to be 0.0686 ± 0.011.
On to UACACUGUACACCUUCUCUGAGAGAUUAACA, for which the “pre-steady-state target cleavage rate” value was determined as 0.623 ± 0.03.
As for AUCACUGUCACCUUCUCUGAGGGAUUAACA, the figure is 0.75 ± 0.041; as for UACUCUGUCACCAUCUCUGAGAGAUUAACA, 0.69 ± 0.036.
Next, UAGUGACACACCUUCUCUGAUAGAUUAACA: 0.714 ± 0.054; UACAGUGUCACCUUCUCUGAGAGAUUAACA: 0.663 ± 0.034; AUCACUGUCAUCUUCUCUGAGAGAUUAACA: 0.827 ± 0.041.
As for UAGACUGUCACCUUGUCUGAGAGAUUUUGA, the figure is 0.234 ± 0.066; as for AUCUCUGUCACCUUCUCUCAGAGAUUAACA, 0.105 ± 0.0088.
As for AUCACAGUCACCAUCUCUGAGAGAUUAACA, the “pre-steady-state target cleavage rate” value worked out at 0.771 ± 0.036.
As for UUCUACUGUCACCUUCUCUGAGAGAUUAACA, the figure is 0.677 ± 0.038; as for UAGACUGUCACCUUUCUCUGAGAGAUUAACA, 0.538 ± 0.039; as for AUCACGUCACCUUCUCUGAGAGAUUAACA, 0.732 ± 0.041.
As for UAGACUCACACCUUCUCUGAGAGAUAUUGA, the figure is 0.0233 ± 0.0066.
UACACUGUCACUUUCUCUGAGAGAUUAACA: the “pre-steady-state target cleavage rate” value was 0.725 ± 0.025.
As to UAGACUGUCAGCUUCUCUGAGAGAUUAUCA, the “pre-steady-state target cleavage rate” value is 0.171 ± 0.024.
As for AUCACUGUCACCUUCUCUCUGAGAUUAACA, the figure is 0.0402 ± 0.0095.
As for UUCUGUGUCACCUUCUCUGAGAGAUUAACA, the figure is 0.224 ± 0.022; as for UAGUCUGUCACCUUGUCUGAGAGAUUUACA, 0.25 ± 0.045; as for AUCACUGUCACCUUCUCUGACAGAUUAUCA, 0.0262 ± 0.0092.
As for UACACUGUCAGCUUCUCUGAGAGAUUAACA, the figure is 0.655 ± 0.027; as for UUCACUGUCACCUUGUCUGAGUGAUUAACA, 0.0394 ± 0.0054.
As for UACACCUGUCACCUUCUCUGAGAGAUUAACA, the “pre-steady-state target cleavage rate” value was found to be 0.79 ± 0.051.
As for UACACUGUCAACUUCUCUGAGAGAUUAACA, the figure is 0.796 ± 0.035; as for UUCACUGUCACCUCUCUGAGAGAUUAACA, 0.501 ± 0.037; as for UACACUCUCACCUUCUCUGUGAGAUUAACA, 0.141 ± 0.014.
Take UACAGUGUCACCAUCUCUGAGAGAUUAACA: the “pre-steady-state target cleavage rate” value was found to be 0.592 ± 0.036.
Next, UACACUGUCACCUUUCUCUGAGAGAUUAACA: 0.575 ± 0.029.
Next, UACACUGUCACCAUUCUCUGAGAGAUUAACA: 0.674 ± 0.035.
Next, UACACUCUCACCUUCUCUGAGUGAUUAACA: 0.0216 ± 0.0064; UAGUGUCUCACCUUCUCUGAGAGAUUAUCA: 0.239 ± 0.033; UUCACUGUCACCAUCUCUGAGAGAUUAACA: 0.738 ± 0.029.
In the case of UAGACUGUCACUCUUCUCUGAGAGAUUAACA, the “pre-steady-state target cleavage rate” value is 0.457 ± 0.032.
Next, UUCAGUGUCAGCUUCUCUGAGAGAUUAACA: 0.609 ± 0.032; UUCACUGUCACCAUCUCUGUGAGAUUAACA: 0.215 ± 0.015.
Next, UAGACUGUCACCAUCUCUGUGAGAUUAACA: 0.155 ± 0.013; AUCACUGUCACCUUCUCUGAGAGAGUUAACA: 0.651 ± 0.088.
For UUCACUGACACCUUCUCUGAGAGUUUAACA, the “pre-steady-state target cleavage rate” value worked out at 0.591 ± 0.11.
As for UUCACUGUCACCUUCUCUGAGUAGAUUAACA, the “pre-steady-state target cleavage rate” value stood at 0.0213 ± 0.0063.
As for UAGUGACAGUGCUUCGCUGAGAGAUUAACA, the figure is 0.00389 ± 0.0031; as for AUCACUGUCACCAUCUCUGAGAGAUUAAGA, 0.184 ± 0.032.
Next, UAGACUGUCACACUUCUCUGAGAGAUUAACA: 0.607 ± 0.04; UUCACUGUCACCUUCUCUCUGAGAUUAACA: 0.0263 ± 0.0076.
As for UAGUCUGUCACCUUGCUCUGAGAGAUUAACA, the figure is 0.47 ± 0.081; as for UUCUCUGUGACCUUCUCUGAGAGAUUAACA, 0.491 ± 0.023; as for UAGUGAGUCACCUUCUCUGAGAGAUUAUGA, 0.088 ± 0.019.
On to UUGACUGUCACCUUCUCUGAGAGAUUAACA, for which the “pre-steady-state target cleavage rate” value stood at 0.777 ± 0.042.
As for UAGACAGUCACCAUCUCUGAGAGAUUAACA, the figure is 0.68 ± 0.042; as for UAGACUGUCACCUUCUCUGAGGGAUUAACA, 0.741 ± 0.051.
As to UACACUGUCACCUUGACUGAGAGAUUUUGA, the “pre-steady-state target cleavage rate” value is 0.117 ± 0.039.
As for UUCACUGUCACGUUCUCUGAGAGAUUAACA, the figure is 0.681 ± 0.035.
Next, UUCACAGUCACGUUCUCUGAGAGAUUAACA: 0.685 ± 0.027; UAGACUCACACCUUCUCUGAGAGAUUAUGA: 0.0733 ± 0.015.
As to UAGACUGUCACAUUCUCUGAGAGAUUAACA, the “pre-steady-state target cleavage rate” value was determined as 0.77 ± 0.051.
Next, UAGUCUGUCACCUUCUCUGAGAGAUUAGACA: 0.138 ± 0.041; UAGUGACAGUGCAUUCUCUGAGAGAUUAACA: 0.0141 ± 0.0028; UUCACUGUCAACUUCUCUGAGAGAUUAACA: 0.668 ± 0.028.
UAGUCUGACACCUUGUCUGAGAGAUUAACA: the “pre-steady-state target cleavage rate” value is 0.164 ± 0.022.
Next, UACACUGUCACCUUGUCUGAGAGAUUUUGA: 1.02 ± 0.24; AUCACUGCUCACCUUCUCUGAGAGAUUAACA: 0.8 ± 0.051.
As for UACACAGUCACCUUCUCUGAGAGAUUAACA, the figure is 0.589 ± 0.038; as for UAGUGAGUCACCUUCUCUGAGAGUAUAUGA, 0.0298 ± 0.012; as for UAGUGAGUCACCUUGUCUGAGAGUUUAACA, 0.0617 ± 0.013.
As for UAGUGUGUCACCUUCUCUGAGAGAGUAACA, the figure is 0.394 ± 0.046.
UAGACUGUCUGGUUCUCUGAGAGAUUAUGA: the “pre-steady-state target cleavage rate” value was below 0.0001.
UACACUGUCACCUGCUCUGAGAGAUUAACA: the “pre-steady-state target cleavage rate” value turned out to be 0.571 ± 0.03.

The values are drawn from the supplement of paper PMC10338343.
